# Data: PubChem BioAssay
# The source made the active and inactive calls.
# Key:
# [1] = biological target: Albumin (Bos taurus) (UniProt P02769); assay: compounds binding labelled BSA control protein – biochemical, small-molecule microarray, Alexa647 label, 635/667 nm fluorescence, artefact control for SMM control protein annotation, profiling panel (AID 1118); conditions: BSA-A647 binding, fluorescence 635 nm, higher = more signal;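 note: score merges 667 nm emission intensity and signal-to-noise per printed compound spot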
# [2] = probe aXIP binding to arrayed compounds – biochemical, NeuroSMM set, 635/667 nm fluorescence, primary screen (AID 1119); conditions: small-molecule microarray, higher = more signal, called active from +8 up or from −8 down;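 note: probe is the protein aXip251-270 applied at 1 µg/mL to compound-printed slides; binding of probe to printed compounds measured as 667 nm fluorescence plus signal to noise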
# [3] = probe aNOTCH3 binding on compound microarray – biochemical, small-molecule microarray, 635/667 nm fluorescence, primary screen (AID 1120); conditions: higher = more signal;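 note: probe is a biotin-tagged antibody raised against NOTCH3 rather than NOTCH3 protein; score merges spot fluorescence near 667 nm with spot signal to noise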
# [4] = probe aNOTCH2 binding on compound microarray – biochemical, small-molecule microarray, 635/667 nm fluorescence, primary screen (AID 1121); conditions: higher = more signal;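 note: score merges feature fluorescence read at 667 nm with its signal to noise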
# [5] = biological target: Carbonic anhydrase 2 (Homo sapiens) (UniProt P00918); assay: compounds binding carbonic anhydrase 2 – biochemical, small-molecule microarray, Alexa647-labelled CAII, profiling panel (AID 1122); conditions: CAII-A647 binding fluorescence, higher = more signal
# [6] = COS7 lysate on small-molecule microarray, probe aHis, 635 nm (AID 1123); conditions: COS7 cell lysate, fluorescence, higher = more signal;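 note: z-score combines 667nm fluorescence intensity with signal-to-noise per printed compound spot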
# [7] = probe aLAP1 signal on lysate-treated microarray – cell lysate, small-molecule microarray, COS7 lysate, primary screen (AID 1124); conditions: probe aLAP1, fluorescence, higher = more signal;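 note: lysate comes from COS7 cells expressing LAP1 and is applied at 0.3 µg/mL; score merges spot fluorescence near 667 nm with signal-to-noise over triplicate slides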
# [8] = system: Sam68 (KHDRBS1); assay: compounds binding KHDRBS1 protein – biochemical, small-molecule microarray, 635 nm fluorescence, primary screen (AID 1125); conditions: higher = more signal;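 note: score merges 667 nm channel intensity with signal to noise over triplicate slides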
# [9] = system: Chordin-like protein 2 (CHRDL2); assay: compounds binding chordin-like 2 – biochemical, small-molecule microarray, 635 nm fluorescence, primary screen (AID 1126); conditions: fluorescence 635 nm, higher = more signal;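 note: printed compound slides probed with Chrdl2 protein at 4 µg/mL for 1 h at 4 C; score merges 667 nm emission intensity with signal to noise over three replicate slides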
# [10] = biological target: Concanavalin-A (Canavalia ensiformis) (UniProt P02866); assay: compounds binding concanavalin A lectin – biochemical, small-molecule microarray, Alexa647 label, 635 nm, artefact control for SMM control protein annotation, primary screen (AID 1127); conditions: ConA-A647 binding fluorescence, higher = more signal;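 note: z combines 667 nm emission intensity with signal-to-noise across three replicate slides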
# [11] = compounds binding Alexa647 anti-His antibody – biochemical, small-molecule microarray, 635 nm fluorescence, artefact control for SMM control protein annotation, primary screen (AID 1128); conditions: higher = more signal;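 note: score merges feature fluorescence with signal-to-noise for each printed compound spot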
# [12] = system: Human papillomavirus type 1a E7 protein (residues 1-88); assay: HPV1a E7 small-molecule binders, primary screen, biochemical, small-molecule microarray, residues 1-88, 635 nm (AID 1129); conditions: small-molecule microarray binding, fluorescence 635 nm; higher = more signal
# [13] = biological target: Focal adhesion kinase 1 (Homo sapiens) (UniProt Q05397); assay: PTK2 protein binding on printed compound slides – biochemical, small-molecule microarray, 635/667 nm fluorescence, BSA, DTT, primary screen (AID 1130); conditions: 635 nm fluorescence, higher = more signal;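 note: composite of spot emission at 667 nm and signal to noise over triplicate slides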
# [14] = system: Fibrinogen (Alexa647-labelled); assay: Alexa647-fibrinogen binding to printed small molecules – biochemical, small-molecule microarray, 635/667 nm fluorescence, artefact control for SMM control-protein annotation, profiling panel (AID 1131); conditions: fibrinogen-A647 binding fluorescence, higher = more signal;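 note: z-score merges 667 nm fluorescence with per-spot signal-to-noise over triplicate slides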
# [15] = biological target: Follistatin (Homo sapiens) (UniProt P19883); assay: FST protein binding to printed compounds – biochemical, small-molecule microarray, 635/667 nm fluorescence, primary screen (AID 1132); conditions: 635 nm fluorescence, higher = more signal
# [16] = biological target: Fibroblast growth factor 2 (Homo sapiens) (UniProt P09038); assay: basic fibroblast growth factor binding to printed compounds – biochemical, small-molecule microarray, 635/667 nm fluorescence, primary screen (AID 1133); conditions: FGF2, fluorescence 635/667, higher = more signal
# [17] = JC-1 mitochondrial potential readout, lung cancer cells – cell-based, A549, JC-1 fluorescence, basal, 24 h, 100 nL, profiling panel (AID 1138); conditions: higher = more signal;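 note: A549 lung adenocarcinoma cells under basal conditions with no added stimulus; test concentration not given here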
# [18] = system: Lefty1; assay: Lefty1 protein binding to printed compounds – biochemical, small-molecule microarray, 635/667 nm fluorescence, primary screen (AID 1139); conditions: fluorescence 635/667, higher = more signal
# [19] = system: wheat germ agglutinin (Triticum aestivum), Alexa647-labelled; assay: Alexa647-WGA lectin binding to printed small molecules – biochemical, small-molecule microarray, 635/667 nm fluorescence, artefact control for SMM control-protein annotation, profiling panel (AID 1140); conditions: WGA-A647 binding, 635 nm fluorescence, higher = more signal;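 note: score merges 667 nm feature emission with signal to noise over triplicate slides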
# [20] = biological target: Luciferin 4-monooxygenase (Photinus pyralis) (UniProt P08659); assay: inhibition of purified Photinus pyralis luciferase – biochemical, luminescence, purified enzyme, 2006 set, primary screen (AID 1141); conditions: purified firefly luciferase, SteadyGlo luminescence, 30 min; higher = more signal, called active from +8 up or from −8 down;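 note: cell-free assay with purified firefly luciferase at 100 ng per well in PBS; test concentration not given here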
# Chain of Luciferin 4-monooxygenase (Photinus pyralis) (P08659 whole entry, looked up): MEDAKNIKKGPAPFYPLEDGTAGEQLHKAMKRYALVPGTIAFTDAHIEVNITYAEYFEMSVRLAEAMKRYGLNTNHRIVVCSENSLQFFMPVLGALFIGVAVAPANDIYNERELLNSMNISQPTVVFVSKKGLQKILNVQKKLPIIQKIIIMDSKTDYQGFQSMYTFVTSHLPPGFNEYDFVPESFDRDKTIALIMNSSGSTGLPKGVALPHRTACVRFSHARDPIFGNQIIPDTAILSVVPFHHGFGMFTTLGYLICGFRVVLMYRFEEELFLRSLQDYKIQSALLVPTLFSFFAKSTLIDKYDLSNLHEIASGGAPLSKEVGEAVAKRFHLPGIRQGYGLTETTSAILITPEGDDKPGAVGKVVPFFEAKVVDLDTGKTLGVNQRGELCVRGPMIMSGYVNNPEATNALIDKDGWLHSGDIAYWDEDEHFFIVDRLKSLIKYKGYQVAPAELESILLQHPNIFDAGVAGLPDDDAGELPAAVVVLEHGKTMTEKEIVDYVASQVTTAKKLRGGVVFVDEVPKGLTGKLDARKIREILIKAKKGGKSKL
# Chain of Focal adhesion kinase 1 (Homo sapiens) (Q05397 whole entry, looked up): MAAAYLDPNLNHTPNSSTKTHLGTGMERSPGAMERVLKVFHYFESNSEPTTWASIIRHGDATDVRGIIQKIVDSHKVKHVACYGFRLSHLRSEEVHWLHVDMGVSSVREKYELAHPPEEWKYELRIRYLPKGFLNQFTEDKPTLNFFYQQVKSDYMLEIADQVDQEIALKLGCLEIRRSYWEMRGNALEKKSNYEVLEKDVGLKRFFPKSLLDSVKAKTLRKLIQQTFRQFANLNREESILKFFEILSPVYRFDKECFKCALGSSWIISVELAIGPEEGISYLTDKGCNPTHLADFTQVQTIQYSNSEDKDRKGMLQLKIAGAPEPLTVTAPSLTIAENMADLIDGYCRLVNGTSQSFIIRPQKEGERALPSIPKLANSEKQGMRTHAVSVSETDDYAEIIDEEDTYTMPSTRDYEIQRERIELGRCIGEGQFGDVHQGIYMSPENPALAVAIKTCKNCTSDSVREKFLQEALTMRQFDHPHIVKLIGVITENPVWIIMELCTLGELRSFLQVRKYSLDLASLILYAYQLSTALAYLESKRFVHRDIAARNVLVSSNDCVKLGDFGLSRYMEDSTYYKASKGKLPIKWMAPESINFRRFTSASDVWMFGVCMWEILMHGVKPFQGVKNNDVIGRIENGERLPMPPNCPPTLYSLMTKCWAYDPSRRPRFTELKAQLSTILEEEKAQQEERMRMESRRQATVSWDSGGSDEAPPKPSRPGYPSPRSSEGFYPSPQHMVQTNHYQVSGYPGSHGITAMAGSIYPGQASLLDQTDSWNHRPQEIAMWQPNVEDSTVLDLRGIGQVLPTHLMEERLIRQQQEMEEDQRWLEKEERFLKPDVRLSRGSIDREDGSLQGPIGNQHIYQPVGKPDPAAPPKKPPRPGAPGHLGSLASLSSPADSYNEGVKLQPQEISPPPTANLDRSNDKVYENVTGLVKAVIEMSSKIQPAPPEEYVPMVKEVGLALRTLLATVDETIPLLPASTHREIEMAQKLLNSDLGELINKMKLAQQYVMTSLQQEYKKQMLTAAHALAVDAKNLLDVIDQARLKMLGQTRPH
# Chain of Concanavalin-A (Canavalia ensiformis) (P02866 whole entry, looked up): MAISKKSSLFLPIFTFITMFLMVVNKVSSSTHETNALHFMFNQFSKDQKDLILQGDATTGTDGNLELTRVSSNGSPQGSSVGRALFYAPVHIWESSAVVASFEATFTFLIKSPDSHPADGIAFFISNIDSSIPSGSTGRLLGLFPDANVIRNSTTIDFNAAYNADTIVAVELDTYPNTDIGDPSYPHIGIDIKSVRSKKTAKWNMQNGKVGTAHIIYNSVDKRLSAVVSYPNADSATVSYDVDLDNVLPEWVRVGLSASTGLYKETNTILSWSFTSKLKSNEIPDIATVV
# Chain of Fibroblast growth factor 2 (Homo sapiens) (P09038 whole entry, looked up): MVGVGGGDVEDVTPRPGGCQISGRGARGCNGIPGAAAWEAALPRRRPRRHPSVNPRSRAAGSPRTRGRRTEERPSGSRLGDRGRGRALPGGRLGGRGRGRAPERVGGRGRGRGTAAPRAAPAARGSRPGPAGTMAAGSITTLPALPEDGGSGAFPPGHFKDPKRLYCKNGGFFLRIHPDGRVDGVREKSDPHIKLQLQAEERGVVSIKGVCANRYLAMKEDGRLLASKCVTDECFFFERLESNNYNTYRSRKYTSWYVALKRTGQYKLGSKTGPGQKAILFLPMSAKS
# Chain of Follistatin (Homo sapiens) (P19883 whole entry, looked up): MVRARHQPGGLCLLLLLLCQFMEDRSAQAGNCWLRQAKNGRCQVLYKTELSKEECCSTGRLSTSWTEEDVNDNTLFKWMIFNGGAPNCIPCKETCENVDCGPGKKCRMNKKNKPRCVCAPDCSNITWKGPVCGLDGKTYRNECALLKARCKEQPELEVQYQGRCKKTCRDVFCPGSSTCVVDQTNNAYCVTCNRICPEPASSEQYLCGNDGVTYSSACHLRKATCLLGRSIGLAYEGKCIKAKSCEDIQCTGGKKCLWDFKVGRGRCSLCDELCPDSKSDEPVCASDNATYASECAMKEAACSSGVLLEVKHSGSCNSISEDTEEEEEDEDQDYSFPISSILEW
# Chain of Albumin (Bos taurus) (P02769 whole entry, looked up): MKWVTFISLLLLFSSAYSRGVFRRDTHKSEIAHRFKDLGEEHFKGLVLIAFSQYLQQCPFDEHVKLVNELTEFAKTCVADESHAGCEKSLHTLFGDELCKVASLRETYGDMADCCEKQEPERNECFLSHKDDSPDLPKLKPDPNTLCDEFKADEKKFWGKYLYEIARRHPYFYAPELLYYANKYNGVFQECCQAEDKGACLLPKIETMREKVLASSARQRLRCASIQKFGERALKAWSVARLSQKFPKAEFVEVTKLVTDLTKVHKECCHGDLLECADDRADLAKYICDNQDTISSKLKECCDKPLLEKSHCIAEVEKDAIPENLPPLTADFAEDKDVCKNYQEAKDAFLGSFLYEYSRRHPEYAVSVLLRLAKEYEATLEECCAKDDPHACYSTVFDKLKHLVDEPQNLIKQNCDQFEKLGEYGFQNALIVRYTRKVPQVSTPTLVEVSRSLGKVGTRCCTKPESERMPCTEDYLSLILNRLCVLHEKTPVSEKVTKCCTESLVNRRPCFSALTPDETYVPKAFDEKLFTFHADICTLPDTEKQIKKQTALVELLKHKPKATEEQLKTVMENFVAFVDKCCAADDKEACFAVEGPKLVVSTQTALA
SMILES,composite z-score [1],composite Z-score [2],composite z-score [3],composite z-score [4],composite z-score [5],composite z-score [6],composite z-score [7],composite z-score [8],composite z-score [9],composite z-score [10],composite z-score [11],composite z-score [12],composite z-score [13],composite z-score [14],composite z-score [15],composite z-score [16],z-score [17],composite z-score [18],composite z-score [19],z-score [20]
NC(=O)NCC#Cc1ccc2c(c1)[C@]1(C(=O)N2)[C@H](C(=O)O)[C@H]2C(=O)O[C@H](c3ccccc3)[C@H](c3ccccc3)N2[C@@H]1c1ccc(O)cc1,0.424,0.116 (inactive),0.207,0.314,0.205,0.361,-0.464,0.102,0.265,0.888,0.0795,0.0885,0.06,0.972,1.31,0.153,-1.01,0.654,0.642,-1.5 (inactive)
C=CCN1C(=O)[C@]2(O[C@H](CCO)[C@@H]([Si](C)(C)c3ccc(OC)cc3)[C@@H]2C)c2cc(N(C=O)c3ccccc3)ccc21,0.0925,0.111 (inactive),-0.0967,-0.0315,0.561,0.225,0.398,0.518,-0.0095,0.497,0.896,0.823,-0.0453,-0.16,-0.193,-0.129,-1.08,0.148,0.792,-0.914 (inactive)
NC(=O)[C@@H]1[C@H]2C(=O)O[C@H](c3ccccc3)[C@H](c3ccccc3)N2[C@H](c2ccc(O)cc2)[C@@]12C(=O)Nc1ccc(C#CC3=CCCCC3)cc12,0.299,1.1 (inactive),0.81,-0.117,0.411,2,0.331,0.449,-0.0967,0.426,1.43,1.18,0.284,0.789,1.02,-0.201,-2.5,0.847,1.03,-0.589 (inactive)
COc1ccc(NN2C(C(O)c3ccc(N(C)C)cc3)C=CC3C(=O)N(C4CCCCC4)C(=O)C32)cc1 (stereo not given),0.906,-0.247 (inactive),0.391,0.0992,0.689,2.13,0.414,1.31,0.212,1.16,1.64,1.22,0.465,0.941,0.731,-0.24,-0.165,0.27,0.667,0.557 (inactive)
CCCC1(C(=O)OC)C=C2C(=C(c3ccccc3)C(=O)C2C)CN1 (stereo not given),-0.0235,0.589 (inactive),0.0365,0.015,0.756,1.51,0.959,0.0707,0.108,-1.13,0.295,0.412,0.198,0.453,0.13,-0.299,1.63,0.0496,0.858,1.11 (inactive)
[N-]=[N+]=NCc1ccccc1[C@H]1OC(c2ccc(OCCCO)cc2)=N[C@@]1(Cc1ccccc1)C(=O)N1CCCCC1,0.515,-0.34 (inactive),0.234,-0.133,0.591,2.32,0.284,1.29,-0.237,1.08,0.777,1.23,0.795,1,1.45,1.52,0.779,0.944,0.834,0.486 (inactive)
